Laboratory results as given in PubChem BioAssay (NCATS).
Records with an inconclusive call do not appear. Activity calls are given as the source filed them. Unless noted, calls come from the whole dose curve; as a rule, active = well fitted curve in the direction sought with a large enough effect; inconclusive = small, poorly fitted or top-dose-only effect, or another doubt; inactive = no such curve, though single readings can be large; an effect the other way counts as inactive or inconclusive.

Assays:
[1] = qHTS for Inhibitors of Plasmodium falciparum (DD2) proliferation (AID 504314);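 note: parasite DNA measured by SYBR Green fluorescence after red cell lysis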
Outline: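 Fluorescence read-out (ex 485/em 535 nm) of SYBR Green-stained parasite DNA quantifies intraerythrocytic growth. Cultures at 0.3% parasitemia and 2.5% hematocrit were treated for 72 h; data normalized to DMSO and 0.29 uM artemisinin wells.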

[2] = qHTS for Inhibitors of Plasmodium falciparum (GB4) proliferation (AID 504315); note: nearly all actives have a fitted effect of over 50% in size
Outline: (§1)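 Erythrocytes infected with P. falciparum line (0.3% parasitemia, 2.5% hematocrit final) incubated with compounds 72 h at 37 °C, 5% CO2; SYBR Green lysis buffer added, fluorescence read next day. Normalized to 0.29 uM artemisinin and DMSO.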

[3] = qHTS for Inhibitors of Plasmodium falciparum (CP250) proliferation (AID 504320)
Outline: as §1

[4] = qHTS for Inhibitors of Plasmodium falciparum (HB3) proliferation (AID 504318); note: nearly all actives have a fitted effect of over 60% in size
Outline: as §1

[5] = biological target: Mitogen-activated protein kinase 10 (Mus musculus) (UniProt Q61831); test: JNK3 AlphaScreen Assay (AID 530; active = well fitted curve in either direction with a large enough effect, not every such curve was filed as active;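 note: kinase came from lysate of stimulated human HepG2 cells; signal reports phosphorylation of biotinylated GST-cJun 1-79 at Ser73 with 10 µM ATP; series mostly up to about 57 µM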)
Outline: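 Inhibitors reduce antibody binding to phosphorylated biotin-cJun, lowering AlphaScreen luminescence. Lysates from HepG2 cells pre-activated by IL-1beta plus TNF-alpha supplied JNK3; compounds were titrated.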

[6] = biological target: 3',5'-cyclic-AMP phosphodiesterase 4B (Homo sapiens) (UniProt Q07343); test: qHTS Assay for Inhibitors of PDE-IV (AID 607; active = well fitted activation curve with a large enough effect in the main read-out, with a control signal flat, not every such curve was filed as active)
3',5'-cyclic-AMP phosphodiesterase 4B (Homo sapiens), sequence (Q07343 whole entry, looked up): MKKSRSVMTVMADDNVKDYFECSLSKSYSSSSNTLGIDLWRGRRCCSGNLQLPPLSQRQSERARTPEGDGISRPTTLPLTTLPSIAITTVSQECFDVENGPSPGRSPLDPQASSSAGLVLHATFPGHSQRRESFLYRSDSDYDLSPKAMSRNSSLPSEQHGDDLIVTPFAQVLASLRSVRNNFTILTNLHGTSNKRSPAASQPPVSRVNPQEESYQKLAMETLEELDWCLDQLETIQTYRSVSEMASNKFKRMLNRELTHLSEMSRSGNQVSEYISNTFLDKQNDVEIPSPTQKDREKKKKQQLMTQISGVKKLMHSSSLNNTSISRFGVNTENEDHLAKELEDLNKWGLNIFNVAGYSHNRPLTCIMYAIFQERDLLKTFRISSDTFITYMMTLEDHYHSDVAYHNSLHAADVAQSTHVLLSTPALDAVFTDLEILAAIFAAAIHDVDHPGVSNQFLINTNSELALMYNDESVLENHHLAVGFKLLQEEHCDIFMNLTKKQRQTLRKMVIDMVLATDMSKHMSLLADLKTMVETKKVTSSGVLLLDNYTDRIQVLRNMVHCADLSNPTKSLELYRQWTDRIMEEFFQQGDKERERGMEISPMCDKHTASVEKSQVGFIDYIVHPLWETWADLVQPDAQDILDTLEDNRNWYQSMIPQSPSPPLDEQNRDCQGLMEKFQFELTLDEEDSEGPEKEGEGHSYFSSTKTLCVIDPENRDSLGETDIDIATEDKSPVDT
Outline: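 Live HEK293 cells with a modified cyclic nucleotide-gated (CNG) channel report intracellular cAMP via membrane-potential dye fluorescence (ex 535/em 590 nm). Endogenous PDE-IV was targeted. Compounds were tested at up to 22.9 uM final; RO 20-1724 100 uM served as control.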

Measured: Potency

COC(=O)C1=C(C(=O)OC)[C@@H]2N(Cc3ccccc3)c3ccccc3[C@@]23C[C@@H](C(=O)OC)N(C(C)=O)C3=N1
inactive: [1] | [2] | [3]

CCCCc1nc2c(c3c1C[C@H](C)OC3)CN(C(=O)COC)CC2
inactive: [1] | [2] | [4] | [3]

COC/C=C/C1=CC2=CC(=O)C(C)(OC(=O)c3cnc4ccccc4n3)C(=O)C2=CN1C1CCCCC1 (stereo not given)
inactive: [1] | [2] | [4] | [3]

CC1(OC(=O)CCc2ccccc2)C(=O)C=C2C=C(c3ccc(C#N)cc3)N(Cc3ccccc3)C=C2C1=O (stereo not given)
inactive: [1] | [2] | [3]

COCCN1C(=O)N[C@@H](c2cccc(F)c2)C(C(C)=O)=C1C
inactive: [1] | [2] | [4] | [3]

COC(=O)[C@@]1(Cc2ccc(OC)cc2)[C@H]2c3cc(C(=O)N4CCCC4)n(CCSCCO)c3C[C@H]2CN1C(=O)c1ccccc1
inactive: [5] | [6]

CCN1C(=O)N[C@@H](c2cccc(C(F)(F)F)c2)C(C(C)=O)=C1C
inactive: [1] | [2] | [4] | [3]

CCOC(=O)CN1C(=O)N[C@@H](c2ccco2)C(C(C)=O)=C1C
inactive: [1] | [2] | [4] | [3]

COC(=O)[C@H]1C[C@@H]1[C@H](NS(=O)(=O)c1ccc(-c2ccccc2)cc1)c1ccccc1
inactive: [5]

CCN1C(=O)NC(c2ccc(Br)cc2)C(C(=O)OC)=C1C (stereo not given)
inactive: [1] | [2] | [3]

COC(=O)CCCC1=CC2=C(c3ccccc3)C(=O)C(C)(OC(=O)C3CCCC3)C(=O)C2=CN1C1CC1 (stereo not given)
inactive: [1] | [2] | [4] | [3]

C=CC1=C2C=C(C3CC3)N(CCCCO)C=C2C(=O)C(C)(OC(=O)c2ccco2)C1=O (stereo not given)
inactive: [1] | [2] | [4] | [3]

COC(=O)[C@@H]1C[C@H]1[C@@H](NS(=O)(=O)c1ccc(-c2ccccc2)cc1)c1ccccc1
inactive: [5] | [6]

O=C(NCCF)[C@H]1C[C@@H]1[C@H](NP(=O)(c1ccccc1)c1ccccc1)c1ccccc1
inactive: [5] | [6]

CCN1C(=O)N[C@@H](c2ccco2)C(C(=O)OC)=C1C
inactive: [1] | [2] | [4] | [3]

CC(C)OCCCN1C=C2C(=O)C(C)(OC(=O)CCc3ccccc3)C(=O)C=C2C=C1c1ccc(C#N)cc1 (stereo not given)
inactive: [1] | [2] | [3]

COC/C=C/C1=CC2=CC(=O)C(C)(OC(=O)c3cnc4ccccc4n3)C(=O)C2=CN1C1CC1 (stereo not given)
inactive: [1] | [2] | [4] | [3]
